# Screening data: PubChem BioAssay, National Center for Advancing Translational Sciences (NCATS)
# Sampled rows, rich in hits. Any-hit rate of the full collection: about 3%.
# S16 viability: Cell viability qHTS assay in S16 Pmp22-F2sN cells | S16 Pmp22-F2sN Schwann cells viability, CellTiter-Glo, 24 h | Potency, µM (doses to about 57.5 µM), without a hit: at the highest dose activity change, negative = cytotoxicity, actives largely listed as cytotoxic | 43,000 tested, 0.48% active | AID 1508642, 2021; note: potency is the fitted concentration of half-maximal effect; % is set by controls: 0 for no effect and ±100 for the full control effect; nearly all actives have a fitted effect of over 65% in size
#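 Luminescence from CellTiter-Glo, read by CCD camera after a 15 min room-temperature incubation, served as the viability signal. Reporter Schwann cells (S16 Pmp22-F2sN) had been treated with pin-transferred compounds for 24 h at 37C.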
# mTORC1 inh: Acumen qHTS Assay for Inhibitors of the mTORC1 Signaling Pathway in MEF (Tsc2-/-, p53-/-) Cells: Sytravon; Tsc2-/- p53-/- MEF, phospho-rpS6 immunofluorescence/PI, 24 h; Potency, µM (top dose mostly 38.3 µM), without a hit: at the top dose activity change, negative = inhibition, usual class: inhibitors; 44,000 tested, 0.78% active;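 note: potency is the fitted concentration of half-maximal effect; plate controls were DMSO for no effect and rapamycin for full effect; nearly all actives have a fitted effect of over 50% in size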
#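 Tsc2-/-, p53-/- mouse embryonic fibroblasts (empty-vector line) exposed to compound 24 hrs at 37 C, fixed, immunostained for phospho-rpS6 and counterstained with propidium iodide. Acumen laser scanning gives % positive cells from Alexa 488/PI ratio, thresholded using 7.5 nM rapamycin; PI count gives viability.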
# SKOV3 invasion: Primary qHTS assay for Inhibitors of ovarian cancer metastasis using an organotypic tumor microenvironment (TME) model | AID 1963576, 2024 | 46,000 tested, 0.1% active | Potency, µM (series often up to 45.8 µM), for the others: top-dose activity change, negative = inhibition, hits mostly inhibitors | SKOV3ip1-GFP adhesion/invasion on 3D omental model, fluorescence;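 note: potency is the fitted concentration of half-maximal effect; plate controls were DMSO wells for no effect and tomatine positive control wells for full effect; nearly all actives have a fitted effect of over 65% in size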
#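 qHTS, 4-pt dose (0.36-46 umol/L); SKOV3ip1-GFP, 1,200 cells/well, no FBS; primary omental fibroblast/mesothelial co-culture 48 h pre-grown; 2 h RT + 16 h 37 C; PBS wash, 4% PFA; GFP count 488/509 nm.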
# p53null 32C kill: qHTS Screen for Compounds that Selectively Target Cancer Cells with p53 Mutations: Cytotoxicity of p53 Null Cells at the Permissive Temperature; 55,000 tested, 0.62% active; H1299-neo p53 null cells, ATP luminescence, 24 h, 32C; Potency, µM (highest dose often 46.1 µM), for inactives: at the top dose activity change, negative = cytotoxicity, hits mostly cytotoxic;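 note: potency is the fitted concentration of half-maximal effect; 0% = DMSO only and -100% = full killing by 100 µM tamoxifen; nearly all actives have a fitted effect of over 55% in size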
#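 H1299-neo (p53-null) cells, 600/well, were pre-incubated overnight at 37C, then exposed to compounds at up to 46 uM for 24 hr at 32C. Viability was measured as ATP content by luminescence, and AC50 values came from Hill fits.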
# p53null 39C tox: qHTS Screen for Compounds that Selectively Target Cancer Cells with p53 Mutations: Cytotoxicity of p53 Null Cells at the Nonpermissive Temperature; AID 904, 2007; Potency, µM (doses to about 46.1 µM), for inactives: at the top dose activity, negative = cell killing, hits mostly cytotoxic; H1299 p53-null (neo) cells, 39C, ATPlite viability, 24 h; 55,000 tested, 0.97% active;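 note: potency is the fitted concentration of half-maximal effect; 0% = DMSO only and -100% = full killing by 100 µM tamoxifen; nearly all actives have a fitted effect of over 50% in size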
#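 Concentration-response (up to 46 uM) was run for 24 h at the nonpermissive 39C on H1299-p53A138V or H1299-neo cells. ATP content was measured with ATPlite luminescence. AC50 values were Hill-modeled after normalizing between DMSO and 100 uM tamoxifen killing.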
# PMP22 txn prim: Cell-based coincidence reporter assay to measure PMP22 gene transcription in S16 Pmp22-F2sN cells - Primary screen; S16 Pmp22-F2sN Schwann cells (luciferase reporters placed in the Pmp22 gene), FLuc/NLuc coincidence luminescence, 24 h; Potency, µM (doses to about 57.5 µM), for inactives: at the highest dose activity change, negative = inhibition, actives largely listed as inhibitors; 43,000 tested, 2% active; active = clear falling dose curves in both reporters; inconclusive = both reporters move, but less clearly or upward; inactive = either reporter flat; the % is the NLuc reporter signal; note: potency is the fitted concentration of half-maximal effect; % is set by controls: 0 for no effect and ±100 for the full control effect
#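 Transcriptional readout in edited S16(c9) cells: two luciferases reported from the Pmp22 locus, measured in turn after 24 h compound incubation.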
# NLuc saturating: Biochemical NLuc saturation counterscreen for small molecule modulators of PMP22 gene expression - Nano-Glo assay. AID 1508638, 2021. 690 tested, 4% active. shares compounds with PMP22 txn prim. Secreted NLuc enzyme (filtered S16 cell medium), Nano-Glo luminescence. Potency, µM (highest dose often 57.5 µM), inactives show top-dose activity change, negative = inhibition, most hits filed as inhibitors; note: potency is the fitted concentration of half-maximal effect; % is set by controls: 0 for no effect and ±100 for the full control effect
# NLuc Km ctr: Biochemical coelenterazine-based NLuc counterscreen for small molecule modulators of PMP22 gene expression - Km assay | AID 1508639, 2021 | secreted NLuc enzyme, coelenterazine luminescence, Km conditions | shares compounds with PMP22 txn prim | Potency, µM (titrated, usually from 57.5 µM), for inactives: at the top dose activity change, negative = inhibition, usual class: inhibitors | 690 tested, 5% active; note: potency is the fitted concentration of half-maximal effect; % is set by controls: 0 for no effect and ±100 for the full control effect
# FLuc counter: Biochemical FLuc counterscreen for small molecule modulators of PMP22 gene expression. shares compounds with PMP22 txn prim. purified P. pyralis FLuc, luminescence, 10 min. Potency, µM (titrated, usually from 57.5 µM), without a hit: at the top dose activity, negative = inhibition, usual class: inhibitors. 690 tested, under 10 active. AID 1508640, 2021; note: % of control where 0% means no effect
# Target sequence (P08659 whole entry, looked up): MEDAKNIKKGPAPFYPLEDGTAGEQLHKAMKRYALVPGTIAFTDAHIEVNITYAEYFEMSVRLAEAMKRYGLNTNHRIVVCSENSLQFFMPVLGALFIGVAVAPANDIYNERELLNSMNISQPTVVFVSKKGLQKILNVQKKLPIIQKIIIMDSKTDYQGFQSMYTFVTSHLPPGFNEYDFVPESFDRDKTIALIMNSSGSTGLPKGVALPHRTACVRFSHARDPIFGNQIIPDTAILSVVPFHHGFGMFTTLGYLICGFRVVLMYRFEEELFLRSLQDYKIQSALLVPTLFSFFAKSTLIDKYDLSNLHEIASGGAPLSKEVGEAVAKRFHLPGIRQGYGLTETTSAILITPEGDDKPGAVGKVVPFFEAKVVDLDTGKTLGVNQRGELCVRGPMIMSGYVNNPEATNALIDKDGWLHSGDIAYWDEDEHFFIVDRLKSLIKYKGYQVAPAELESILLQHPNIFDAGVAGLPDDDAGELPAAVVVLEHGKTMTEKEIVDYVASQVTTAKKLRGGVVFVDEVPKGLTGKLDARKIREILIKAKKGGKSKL
# S16 viab conf: Cell viability qHTS assay in S16 Pmp22-F2sN cells - Confirmatory screen. 690 tested, 7% active. shares compounds with PMP22 txn prim. S16 Schwann cells viability, CellTiter-Glo ATP luminescence, 24 h. Potency, µM (doses to about 57.5 µM), without a hit: at the highest dose activity change, negative = viability loss, usual class: cytotoxic; note: potency is the fitted concentration of half-maximal effect; % is set by controls: 0 for no effect and ±100 for the full control effect
# PMP22 txn conf: Cell-based coincidence reporter assay to measure PMP22 gene transcription in S16 Pmp22-F2sN cells - Confirmatory screen. shares compounds with PMP22 txn prim. Potency, µM (doses to about 57.5 µM), inactives show at the top dose activity change, negative = inhibition, actives largely listed as inhibitors. 690 tested, 22% active. AID 1508646, 2021. S16 Schwann cells Pmp22-F2sN, dual luciferase, 24 h; active = clear falling dose curves in both reporters; inconclusive = both reporters move, but less clearly or upward; inactive = either reporter flat; the % is the FLuc reporter signal; note: potency is the fitted concentration of half-maximal effect
# PMP22 prot conf: Cell-based HiBiT reporter assay to measure PMP22 protein expression in S16 Pmp22-HiBiT cells - Confirmatory screen | shares compounds with PMP22 txn prim | S16 Schwann cells Pmp22-HiBiT, luminescence, 48 h | Potency, µM (series often up to 27.9 µM), without a hit: at the top dose activity change, negative = inhibition, usual class: inhibitors | 95 tested, under 10 active | AID 1508647, 2021
# Target sequence (P25094 whole entry, looked up): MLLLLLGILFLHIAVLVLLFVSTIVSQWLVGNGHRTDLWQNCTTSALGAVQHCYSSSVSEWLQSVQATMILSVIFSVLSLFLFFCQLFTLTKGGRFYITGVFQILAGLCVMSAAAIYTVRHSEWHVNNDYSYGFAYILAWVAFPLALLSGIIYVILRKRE
# Starred values were filed as active, the others as inactive; i = inactive; ? = inconclusive; / = no result given. Unless noted, calls come from the whole dose curve; as a rule, active = well fitted curve in the direction sought with a large enough effect; inconclusive = small, poorly fitted or top-dose-only effect, or another doubt; inactive = no such curve, though single readings can be large; an effect the other way counts as inactive or inconclusive.
SMILES,S16 viability,mTORC1 inh,SKOV3 invasion,p53null 32C kill,p53null 39C tox,PMP22 txn prim,NLuc saturating,NLuc Km ctr,FLuc counter,S16 viab conf,PMP22 txn conf,others
CC[C@H](Nc1ncnc2nc[nH]c12)c1nc2cccc(F)c2c(=O)n1-c1ccccc1,/,/,-12%,/,/,/,/,/,/,/,/,
Cc1cccc(CS(=O)(=O)c2ncc(Cl)c(C(=O)Nc3nc4ccc(F)cc4s3)n2)c1,?,?,i,2%,-3%,6.5µM*,?,?,-5%,?,10µM*,PMP22 prot conf=?
O=C(NCCCN1CCN(c2ccc(F)cc2)CC1)Nc1ccccc1Cl,-22%,-9%,?,-3%,6%,13µM*,?,0%,6%,?,-14%,
C1Cc2[nH]nc(-c3nn[nH]n3)c2C1,/,/,-7%,/,/,/,/,/,/,/,/,
COC(=O)c1ccccc1NC(=O)c1nc(S(=O)(=O)Cc2cccc(C)c2)ncc1Cl,?,-26%,-14%,2%,-4%,5.3µM*,-19%,3.9µM*,-16%,?,7.3µM*,PMP22 prot conf=-18%
Cc1c(C(=O)NCc2ccccc2)sc2nc[nH]c(=O)c12,0%,-8%,16%,6%,-2%,-38%,/,/,/,/,/,
CNC1CCC(N(Cc2cccc(-c3ccncc3)c2)C(=O)c2sc3c(F)ccc(F)c3c2Cl)CC1 (stereo unspecified),/,/,-4%,/,/,/,/,/,/,/,/,
CC[C@H]1OC(=O)[C@H](C)[C@@H](O[C@H]2C[C@@](C)(OC)[C@@H](O)[C@H](C)O2)[C@H](C)[C@@H](O[C@@H]2O[C@@H](C)C[C@H](N(C)C)[C@@H]2O)[C@](C)(O)C[C@@H](C)C(=O)[C@H](C)[C@@H](O)[C@]1(C)O,/,/,-10%,/,/,/,/,/,/,/,/,
Cc1c(C(=O)OC2CCCCC2)[nH]c2c1C(=O)CC(c1ccccc1Cl)C2 (stereo unspecified),?,?,2%,17%,-7%,6µM*,-19%,?,-19%,-18%,-45%,
Cc1ccc(NC(=O)/C=C/c2ccc(C)o2)c(C)c1,/,-1%,4%,-4%,-24%,/,/,/,/,/,/,
CCCCNC(=O)c1cnn2c(C)c(Cc3c(C)cc(C)cc3C)c(C)nc12,-25%,1%,-2%,?,22%,?,/,/,/,/,/,
Cc1ccc(/C=C/C(=O)Nc2ccc(S(N)(=O)=O)cc2)o1,5%,-6%,10%,-7%,-5%,8%,/,/,/,/,/,
CCOc1ccc(C(=O)Nc2ccc3nc(SCCOc4ccccc4)sc3c2)cc1,10%,-4%,4%,-10%,-3%,11µM*,-2%,2%,4%,-11%,-40%,
Cc1ccn2c(Nc3ccc(C(C)C)cc3)c(-c3cccnc3)nc2c1,?,-2%,0%,34%,21%,?,/,/,/,/,/,
CC(C)COc1ccccc1C1CC(=O)Nc2cc3c(cc21)OCO3 (stereo unspecified),-14%,?,i,52%,?,8.4µM*,?,?,-15%,-23%,?,
O=C1COc2ccc(-c3cc(-c4ccc(F)cc4)c4c(n3)-c3ccccc3OC4)cc2N1,24%,1%,i,/,/,17µM*,-5%,7%,6%,?,?,
COc1cccc2c1C(=O)c1c(O)c3c(c(O)c1C2=O)C[C@@](O)(C(=O)CO)C[C@H]3O[C@H]1C[C@H](N)[C@H](O)[C@H](C)O1,/,/,5%,/,/,/,/,/,/,/,/,
Cc1cc(C)cc(-n2c(SCC(=O)Nc3nnc(C)s3)nc3c([nH]c4ccccc43)c2=O)c1,14%,0%,14%,-9%,4%,16µM*,?,?,4%,-5%,?,
CC(=O)N1CCN(c2ccc(OCc3nn(C)c(C)c3-c3cccc4c(CCCOc5cccc6ccccc56)c(C(=O)O)n(Cc5cccnc5)c34)cc2)CC1,/,/,-19%,/,/,/,/,/,/,/,/,
O=C(CN1C(=O)C2(CCCC2)NC[C@H]1c1cc(F)cc(F)c1)Nc1ccc2c(c1)C[C@@]1(C2)C(=O)Nc2ncccc21,/,/,5%,/,/,/,/,/,/,/,/,
